Screening results from PubChem.
HCMV antiviral – human cytomegalovirus inhibition | activity change, negative = inhibition, % at 57.5 µM | AID 1259415 | 410,000 compounds, 4.5% hits | HFF cells, HCMV-luciferase reporter, 72 h; hits give low values; in the data active means activity change below about -60%; inconclusive means no clear call, values can overlap the other calls; inactive means above about -39%
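Compounds were evaluated in HFFs infected with an HCMV luciferase reporter virus (MOI 1 PFU/cell). Luciferase in lysates collected 72 h post infection served as the replication measure.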
Pf growth 48h – inhibits P. falciparum growth in the first generation, 48 h; P. falciparum luciferase growth in erythrocytes, 48 h; Potency, µM (highest dose often 28.7 µM), without a hit: top-dose activity change, negative = inhibition, actives largely listed as inhibitors; 310,000 compounds, 5.9% hits; AID 504832; further: potency means the concentration at half of the fitted maximal effect
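Here the parasites carry a stable luciferase gene and grow inside erythrocytes in Albumax-based RPMI medium with compound for one erythrocytic cycle. Activity is scored as loss of luminescent signal.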
HCV inh – blocks hepatitis C virus. 340,000 compounds, 3.4% hits. Huh7.5.1 HCVcc-Cre infection, luciferase reporter, 44 h. Potency, µM (series often up to 41.8 µM), for inactives: at the highest dose activity change, negative = inhibition, most hits filed as inhibitors; further: potency means the concentration at half of the fitted maximal effect
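Infectious HCV cell culture screen: compound-treated cells (1,000/well, pre-plated 4 h) are infected with HCVcc-Cre at roughly 0.5 moi and grown 44 h. Infection is quantified by luciferase signal after 15 min substrate incubation at room temperature.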
Pf growth 96h – P. falciparum growth inhibition at 96 hour, primary screen for plastid delayed-death inhibitors. P. falciparum luciferase reporter growth, 96 h. AID 504834. Potency, µM (titrated, usually from 28.7 µM), without a hit: at the highest dose activity change, negative = inhibition, actives largely listed as inhibitors. 320,000 compounds, 6.9% hits; further: potency means the concentration at half of the fitted maximal effect
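Delayed-death screen, second-generation endpoint: infected erythrocytes, 2% hematocrit, 0.05% parasitemia final; 96 hours at 37 C, 5% CO2; luciferase detection reagent; luminescence decrease equals reduced growth.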
* = called active by the depositor; u = inconclusive; x = no result given. The list is not random: actives were taken first. Their share in the collection is about 13%. Unless noted, the call rests on the fitted dose curve; in most records, active means well fitted inhibition curve with a large enough effect; inconclusive means small, poorly fitted or top-dose-only effect, or another doubt; inactive means no such curve, though single readings can be large or run the other way. On the % scale 0 is the no-effect control and ±100 the full control effect.

SMILES | HCMV antiviral | Pf growth 48h | HCV inh | Pf growth 96h
COc1ccc(C)cc1S(=O)(=O)N(CC(=O)NCc1ccc(Cl)cc1)Cc1ccccc1 | 1 | x | x | 12µM*
CCCCOc1ccc(NC(=O)CSc2cccc3cccnc23)cc1 | -9 | -10% | 6% | 3%
Cc1ccc(-c2cc(C(F)F)n3ncc(C(=O)Nc4c(C)nn(Cc5c(Cl)cccc5Cl)c4C)c3n2)cc1 | -77* | u | -15% | 2.3µM*
COc1ccc(C(=O)OC2=C(C(=O)c3ccccc3)N(C)S(=O)(=O)c3ccccc32)cc1OC | 13 | x | x | x
CCN(c1cccc(C)c1)S(=O)(=O)c1ccc(-c2cc(C)no2)s1 | -65* | u | 15% | 12µM*
COc1ccc(NC(=O)CN(C)S(=O)(=O)c2ccc(C(=O)N3CCOCC3)s2)cc1 | -5 | x | x | x
CCOc1ncccc1C(=O)Nc1cc(S(=O)(=O)N2CCCCC2)ccc1C | 2 | 12µM* | -1% | 9.3µM*
COc1ccccc1Oc1ccc2c(c1)C(=O)N(c1cccc(O)c1)C2=O | -5 | 2.6µM* | 22% | 66%
c1coc(CNCc2cccs2)c1 | -8 | 23% | 35% | 9.3µM*
O=C(c1ccc2c(Cl)c3c(nc2c1)CCCC3)N1CCN(c2ccccc2)CC1 | 0 | x | x | x
COc1cc(NC(=O)CN2C(=O)CCc3cc(Br)ccc32)cc(OC)c1OC | 7 | x | x | x
COC(=O)c1ccccc1NC(=O)N1CCC(n2c(C)nc3cccnc32)CC1 | -3 | x | x | x
CCc1ccc(C2C(=O)c3ccccc3C2=O)cc1 | 8 | x | -4% | x
CN(Cc1ccccc1)S(=O)(=O)c1ccc(OCC(=O)NCc2ccncc2)cc1 | -7 | 4.7µM* | -6% | -3%
CC(Oc1ccccc1)C(=O)Nc1cccc(-c2cn3cccnc3n2)c1 (stereo unspecified) | -18 | x | x | x
O=C(Nc1ccccc1)Nc1ccc2snnc2c1 | 11 | u | 11µM* | 3.3µM*
COc1ccc(CNC(=O)C(C)N2Cc3ccccc3C2=O)cc1 (stereo unspecified) | -6 | x | x | x
CCCCNc1ccc2c(c1)OC[C@H](C)NS2(=O)=O | -3 | x | x | x
c1cncc(-c2nc(NCc3cccs3)c3ccccc3n2)c1 | u | u | -30% | 13µM*
COc1ccc(C(c2nnnn2CS(=O)(=O)c2ccc(C)cc2)N2CCN(c3ncccn3)CC2)cc1 (stereo unspecified) | -5 | 9.3µM* | -4% | u
CCCCC(=O)N(C)c1c(CC)nc2c(OCCC3CCCCC3)cccn12 | -98* | x | x | x
CCOC(=O)[C@@H]1CSCCS(=O)(=O)N1Cc1ccc(C(F)(F)F)cc1 | -30 | x | x | x
O=C(CCCN1C(=O)c2cccc3cccc(c23)C1=O)N1CCN(c2ccccc2O)CC1 | 2 | u | -20% | u
N#Cc1nn(-c2c(Cl)cc(C(F)(F)F)cc2Cl)c(N)c1S(=O)C(F)(F)F (stereo unspecified) | 0 | 1.9µM* | x | -23%
COc1ccc(Cn2c(=O)[nH]c3cc(C(=O)N4CCN(c5ccccc5OC)CC4)ccc3c2=O)cc1 | x | 3.3µM* | 10µM* | 8%
SMILES | HCMV antiviral | Pf growth 48h | HCV inh | Pf growth 96h
CNC(=O)c1ccccc1NC(=O)c1cccc(S(=O)(=O)N2CCC(C)CC2)c1 | -35 | u | u | x
CC(=O)c1cccc(-c2ccnc3c2CC(C(=O)Nc2ccc(F)c(Cl)c2)O3)c1 (stereo unspecified) | -37 | x | x | x
O=C(NCCCn1ccnc1)c1cc2nc(-c3ccc(Br)cc3)cc(C(F)(F)F)n2n1 | -11 | u | 7.1µM* | 4.1µM*
CCOC(=O)c1ccc(NC(=O)CCc2c(C)n(CC)c3cc(-c4ccccc4OC)nn3c2=O)cc1 | 14 | x | x | x
Clc1ccc(-c2nc3ccccn3c2Nc2ccc3c(c2)OCCO3)s1 | 28 | x | x | x
O=C(O)CC(NS(=O)(=O)c1ccc(Br)s1)c1ccccc1 (stereo unspecified) | 12 | x | x | x
COc1ccc(S(=O)(=O)N(CC(=O)NCCSc2ccccc2)c2ccc(C)cc2)cc1 | 4 | x | x | x
C=CCC[C@@H](Cc1ccc(F)cc1)C(=O)OC[C@@H]1CCCN1C(=O)[C@H](CC=C)CC(=O)N[C@H](CO)Cc1ccccc1 | 42 | x | 10µM* | x
COc1ccc(CCNC(=O)Cn2cnc3c(cnn3C(C)(C)C)c2=O)cc1OC | 0 | 7% | u | 10µM*
COc1ccc(C2CC(c3ccc4ccccc4c3)=NN2C(=O)CN2CCC(C(N)=O)CC2)cc1 (stereo unspecified) | 84 | u | -24% | u
